Screening data as filed in PubChem.
MEP2 TOR yeast: modulators of TOR pathway MEP2-GFP in S. cerevisiae. GFP response vs DMSO, % at 10 µM. AID 2016. actives 0.51% (n = 330,000). S. cerevisiae MEP2-GFP strain, flow cytometry GFP, 3 h; 100% = DMSO control level;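 active means GFP response versus DMSO above a set limit, roughly screen mean plus 3 SD, cut at about 180% in these data; inconclusive means fewer than 70 cells counted for a yeast strain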;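 further: median GFP fluorescence of the barcode-gated MEP2-GFP cells per well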
AGP1 TOR yeast: modulators of TOR pathway AGP1-GFP in S. cerevisiae; S. cerevisiae AGP1-GFP multiplex flow cytometry, 3 h; GFP as percent of DMSO wells; GFP response vs DMSO, % at 10 µM; actives 0.02% (n = 320,000);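 active means GFP response relative to DMSO above a set limit, near screen average plus 3 SD, cut at about 150% in these data; inconclusive means fewer than 70 cells counted for the yeast strain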;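 further: median GFP channel fluorescence of the gated AGP1 strain per well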
LAP4-GFP MLPCN: alters LAP4-GFP fluorescence in TOR pathway yeast screen. S. cerevisiae LAP4-GFP multiplex, flow cytometry GFP, 3 h; median GFP as percent of DMSO wells. GFP response vs DMSO, % at 10 µM. actives 0.34% (n = 320,000). AID 2023;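 active means GFP response vs DMSO above a set limit, about the screen mean plus 3 SD, cut at about 150% in these data; inconclusive means under 70 cell events counted for the yeast strain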
RPL19A-GFP yeast: yeast TOR pathway RPL19A-GFP modulation. percent response vs DMSO, % at 10 µM. S. cerevisiae RPL19A-GFP strain, flow cytometry, 3 h; hits give low values. actives 0.3% (n = 330,000). AID 2025;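 active means percent response vs DMSO below 50%; inconclusive means fewer than 70 events counted for the yeast strain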;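 further: median channel GFP fluorescence of the barcoded RPL19A-GFP strain; lower means less RPL19A-GFP as with rapamycin TOR inhibition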
CIT2-GFP yeast: modulators of TOR pathway CIT2-GFP in S. cerevisiae; actives 0.065% (n = 320,000); AID 2029; S. cerevisiae CIT2-GFP strain, flow cytometry, 3 h; 100 means same as DMSO wells; GFP response vs DMSO, % at 10 µM;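 active means GFP response relative to DMSO above a set limit, near the screen mean plus 3 SD, cut at about 150% in these data; inconclusive means Fewer than 70 cells measured for a yeast strain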;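 further: ratio of well median GFP fluorescence to mean of DMSO wells on the plate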
LAP4 cherry2: second confirmation of modulators of TOR reporter LAP4-GFP in yeast; shares compounds with LAP4-GFP MLPCN; AID 2621; actives 20% (n = 590); S. cerevisiae LAP4-GFP strain, flow cytometry GFP, 3 h; GFP response vs DMSO, % at 10 µM;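 active means GFP signal as percent of the solvent control above about 150%, meaning raised reporter expression, limit read from the data; inconclusive means fewer than 70 cells counted in the well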
MEP2-GFP pick2: reconfirmed MEP2-GFP TOR pathway modulator in yeast | AID 2622 | S. cerevisiae MEP2-GFP strain, flow cytometry GFP, 3 h | shares compounds with LAP4-GFP MLPCN | GFP response vs DMSO, % at 10 µM | actives 10% (n = 590);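 active means GFP signal above 150% of the solvent control wells, that is a rise of more than half; inconclusive means fewer than 70 yeast cells counted in the well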;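 further: median channel GFP fluorescence of all gated yeast cells per well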
RPL19A-GFP pick2: yeast RPL19A-GFP TOR reporter modulation, second cherry pick | GFP response vs DMSO, % at 10 µM | AID 2623 | shares compounds with LAP4-GFP MLPCN | S. cerevisiae RPL19A-GFP strain, flow cytometry GFP, 3 h; hits give low values; 100% means same as DMSO wells | actives 3% (n = 590);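 active means under 65% GFP response relative to DMSO; inconclusive means yeast strain with under 70 measured events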;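 further: median GFP channel fluorescence per well over the all cells gate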
CIT2 GFP CP2: yeast CIT2-GFP TOR reporter modulation, second cherry pick; shares compounds with LAP4-GFP MLPCN; S. cerevisiae CIT2-GFP strain, flow cytometry GFP, 3 h; DMSO control wells read 100%; GFP response vs DMSO, % at 10 µM; actives 8% (n = 590);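 active means GFP response vs DMSO above about 150%, limit read from the data; inconclusive means fewer than 70 events counted for a yeast strain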;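 further: median green fluorescence per well over all gated yeast cells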
AGP1-GFP pick2: reconfirmed modulator of AGP1-GFP TOR reporter in yeast. shares compounds with LAP4-GFP MLPCN. S. cerevisiae AGP1-GFP strain, flow cytometry GFP, 3 h. percent response vs DMSO, % at 10 µM. 590 tested, under 10 active;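 active means over 150 percent of DMSO response; inconclusive means yeast strain measured with under 70 events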;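 further: median GFP channel fluorescence over all cells without mother daughter split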
s288c autofluor: yeast s288c autofluorescence artifact, counter-screen | S. cerevisiae s288c, 520 nm autofluorescence, flow cytometry, 3 h; hits give high values; zero means same as solvent-only cells | AID 2757 | fluorescence change (kMESF span) at 33 µM | shares compounds with LAP4-GFP MLPCN | 610 tested, under 10 active;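 active means fluorescence span over the dose series, or activity score, above about 33, limit read from the data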
s288c autofl DR: counter-screen for autofluorescence of TOR hits in yeast s288c; shares compounds with LAP4-GFP MLPCN; S. cerevisiae s288c parental, compound autofluorescence, flow cytometry, 3 h; fluorescence change (span) at 33 µM; 110 tested, under 10 active;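 active means fluorescence change span, or the activity score built from it, above 25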
TORC1 bypass gr: stops wildtype yeast growth while TORC1 bypass cells still grow; shares compounds with LAP4-GFP MLPCN; S. cerevisiae BY4741 spot growth rating, 48-72 h; hits give low values; growth rating (0-3) at 30 µM; 120 tested, under 10 active;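 active means growth rating at most 1 for wild type yeast while the TORC1 bypass strain still grows fully, rated 3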
Each line names hits and unclear results; the compound was inactive in the other large screens (follow-up assays come after a bar, where shown). This is a sample that favours compounds with a hit; in the whole collection about 0.93% have one here.

CCCN(CCC)c1nc(C#N)nc(N(CCC)CCC)n1	none | LAP4 cherry2 inactive | MEP2-GFP pick2 inactive | RPL19A-GFP pick2 inactive | CIT2 GFP CP2 inactive | AGP1-GFP pick2 inactive
COCCN(Cc1ccccc1)C(=O)c1cccc(S(=O)(=O)N(C)c2c(C)n(C)n(-c3ccccc3)c2=O)c1	none
O=C(Cc1ccc(Cl)cc1)NCCc1ccc(F)cc1	none
COCCNC(=O)c1ccc(CS(=O)(=O)c2ccc(OC)cc2)o1	none
CC/C(C)=N/Nc1nc2c(c(=O)[nH]c(=O)n2C)n1Cc1ccccc1	none
CCN(CC(=O)Nc1cc(S(=O)(=O)N2CCOCC2)ccc1Cl)Cc1ccccc1	MEP2 TOR yeast 790.4, AGP1 TOR yeast 229.4, LAP4-GFP MLPCN 670.3, CIT2-GFP yeast 753.9 | LAP4 cherry2 inactive | MEP2-GFP pick2 inactive | RPL19A-GFP pick2 inactive | CIT2 GFP CP2 inactive | AGP1-GFP pick2 inactive | s288c autofluor inactive
O=[N+]([O-])c1cnc(Sc2ccncn2)s1	LAP4-GFP MLPCN 262.0 | s288c autofluor inactive
CC(C)(C)C(=O)NC(=S)NNC(=O)c1sc2ccccc2c1Cl	LAP4-GFP MLPCN 232.7 | s288c autofluor inactive
COc1cc(/C=C2/C(=O)ON=C2c2ccccc2)ccc1O	LAP4-GFP MLPCN 173 | s288c autofluor inactive
COc1ccc(C(=O)NC(=S)NNC(=O)c2cnccn2)cc1	LAP4-GFP MLPCN 241 | s288c autofluor inactive | s288c autofl DR inactive | TORC1 bypass gr inactive
Cn1c(=O)c(=O)n(C)c2cc(S(=O)(=O)NCCOc3ccccc3)ccc21	none
CC1CCCC/C1=N\NS(=O)(=O)c1ccc(Br)cc1 (stereo not given)	none
O=C(COc1ccccc1F)NCC(c1ccc(F)cc1)N1CCOCC1 (stereo not given)	none
O=C1ON=C(c2ccccc2)/C1=C/c1ccccc1	none
Cc1cccc(NC(=O)C(C)C(=O)c2ccccc2)c1 (stereo not given)	none | LAP4 cherry2 inactive | MEP2-GFP pick2 inactive | RPL19A-GFP pick2 inactive | CIT2 GFP CP2 inactive | AGP1-GFP pick2 inactive
O=C(NC(=S)NNC(=O)c1cnccn1)c1ccc(Cl)cc1	LAP4-GFP MLPCN 181 | s288c autofluor inactive
Oc1ccc2ccccc2c1/C=N/c1nc2c(s1)CCCC2	none
O=C(NCc1ccc2c(c1)OCO2)c1nc(S(=O)(=O)Cc2ccccc2)ncc1Cl	LAP4-GFP MLPCN 175 | s288c autofluor inactive
CSc1ncccc1C(=O)Nc1cc(Cl)ccc1N1CCOCC1	none
CN1CCC(OC(=O)c2ccco2)CC1	none
NC(=O)c1cc2ccncc2c2ccccc12	none
CCNc1nc(Cl)nc(N(NC(C)=O)C(C)CC)n1 (stereo not given)	none | LAP4 cherry2 inactive | MEP2-GFP pick2 inactive | RPL19A-GFP pick2 inactive | CIT2 GFP CP2 inactive | AGP1-GFP pick2 inactive
COc1cc(/C=C2\C(=O)ON=C2c2ccccc2)cc(Br)c1O	LAP4-GFP MLPCN 157 | s288c autofluor inactive
O=C1CCC(C(=O)OCC(=O)Nc2ccc(Cl)cc2C(F)(F)F)=NN1	none
O=C(NCc1ccc2c(c1)OCO2)c1ccc(N2C(=O)C3CCCCC3C2=O)cc1 (stereo not given)	none
CC[C@]12CCCN3CCc4c(n(c5ccccc45)C(=O)C1)C32 (stereo not given in full)	LAP4-GFP MLPCN 167.2 | LAP4 cherry2 inactive | MEP2-GFP pick2 inactive | RPL19A-GFP pick2 inactive | CIT2 GFP CP2 inactive | AGP1-GFP pick2 inactive
Cc1cc(NC(=O)CSc2nnc(-c3ccncc3)n2-c2ccc(F)cc2)no1	none | LAP4 cherry2 inactive | MEP2-GFP pick2 inactive | RPL19A-GFP pick2 inactive | CIT2 GFP CP2 inactive | AGP1-GFP pick2 inactive
O=C(CNC(=S)N(Cc1ccccc1)Cc1ccccc1F)NCCc1ccc(Cl)cc1	none | LAP4 cherry2 inactive | MEP2-GFP pick2 inactive | RPL19A-GFP pick2 inactive | CIT2 GFP CP2 inactive | AGP1-GFP pick2 inactive
CCOc1cc2c(C#N)c(N3CCOCC3)nc(N)c2c(N)n1	none (no result: AGP1 TOR yeast)
Cc1ccc(/C=C2\SC(=S)N(Cc3ccccc3)C2=O)o1	LAP4-GFP MLPCN 156.0 | LAP4 cherry2 151.9 | MEP2-GFP pick2 inactive | RPL19A-GFP pick2 inactive | CIT2 GFP CP2 inactive | AGP1-GFP pick2 inactive | s288c autofluor inactive
O=C1NC(=S)N/C1=C\c1ccccc1OCc1ccc(C(=O)O)cc1	none
O=[N+]([O-])c1cc(S(=O)(=O)C(F)(F)F)ccc1Sc1nc2ccccc2s1	LAP4-GFP MLPCN 159.0 | s288c autofluor inactive | s288c autofl DR inactive | TORC1 bypass gr inactive
CC1=CN2C(=N)/C(=C/c3ccc([N+](=O)[O-])o3)C(=O)N=C2S1	MEP2 TOR yeast active, LAP4-GFP MLPCN 863 | LAP4 cherry2 active | MEP2-GFP pick2 active | RPL19A-GFP pick2 inactive | CIT2 GFP CP2 active | AGP1-GFP pick2 243
CCOC(=O)C1CCCN(c2cc(=O)n(C3CCCCC3)c(=O)[nH]2)C1 (stereo not given)	none
CCOC(=O)c1[nH]c2ccc(OC)cc2c1N=CN(C)C	none
Cc1ccc(-c2onc3ccc(C=O)cc23)cc1	none
